Data: PubChem BioAssay (NCATS)
Records with an inconclusive call do not appear. Values without a mark were called inactive. Active and inactive are the calls of the source. Calls come from the whole dose curve; as a rule, active = well fitted inhibition curve with a large enough effect; inconclusive = small, poorly fitted or top-dose-only effect; inactive = flat fitted curve, though single readings scatter.

Assay: P-glycoprotein substrates identified in KB-8-5-11 adenocarcinoma cell line, qHTS therapeutic library screen (AID 1346987); note: nearly all actives have a fitted effect of over 65% in size
Conditions: KB-8-5-11 (P-gp overexpressing) viability, CellTiter-Glo, 72 h; series mostly up to 44.5 µM; activity change, negative = cytotoxicity: at the top concentration
How it was run: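 KB-8-5-11: colchicine-selected sub-line of KB-3-1 over-expressing P-gp; assay medium lacked colchicine. 72 h drug exposure at 37 degree C, CellTiter-Glo.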
% is set by controls: 0 for no effect and ±100 for the full control effect; potency is the fitted concentration of half-maximal effect.

| Structure (SMILES) | activity change, negative = cytotoxicity | Potency | outcome |
| --- | --- | --- | --- |
| CC(=O)OC1C(O)CC2(C)C(CCC(C)C23Cc2c(O)cc(CO)c(C=O)c2O3)C1(C)C (stereo unspecified) | 1.78% [at 17.3 µM] | – | – |
| Cc1cc(NC(=O)Nc2ccc(F)c(F)c2)n(-c2ccccc2)n1 | -10.9% | – | – |
| CC1=CC(=O)CC(C)(CO)C1(O)/C=C/C(C)O[C@@H]1O[C@H](CO)[C@@H](O)[C@H](O)[C@H]1O (stereo partly specified) | 3.58% [at 17.3 µM] | – | – |
| Oc1ccc(CNc2ccccc2F)c2cccnc12 | – | 6.51 µM (active) | – |
| CC1CCC2(OC1)OC1CC3C4CC=C5CC(O)CC(O[C@@H]6OC[C@@H](O)[C@H](O)[C@H]6O)C5(C)C4CCC3(C)C1(O)C2C (stereo partly specified) | 3.36% [at 17.3 µM] | – | – |
| C=C1CC[C@@H]2[C@](C)(CO[C@@H]3O[C@H](CO)[C@@H](O)[C@H](O)[C@H]3O)[C@H](O)CC[C@@]2(C)[C@@H]1C/C=C1/C(=O)OC[C@H]1O | 1.68% [at 17.3 µM] | – | – |
| COC1CC(OC2CCC3(C)C(=CCC4C3C(OC(C)=O)C(OC(=O)/C=C/c3ccccc3)C3(C)C(C(C)O)CCC43O)C2)OC(C)C1OC1CC(OC)C(OC2OC(C)C(OC3OC(CO)C(O)C(O)C3O)C(OC)C2O)C(C)O1 (stereo unspecified) | – | – | inactive [at 9.29 µM] |
| C=CCC1=C[C@]2(OC)[C@H](C)[C@@H](c3ccc(O)c(OC)c3)O[C@]2(OC)CC1=O | – | – | inactive |
| O=C1C=CC(O)(/C=C/C(=O)OC[C@H]2O[C@@H](Oc3ccc(O)cc3)[C@H](O)[C@@H](O)[C@@H]2O)C=C1 | 4.31% [at 17.3 µM] | – | – |
| C[C@@H]1CCC/C=C/[C@H]2CC(=O)C[C@@H]2[C@@H](O)/C=C/C(=O)O1 | – | – | inactive |
| OCc1ccc(O[C@@H]2O[C@H](CO)[C@@H](O)[C@H](O)[C@H]2O)cc1 | 6.81% | – | – |
